# SUMO HTRF inh: blocks human SUMOylation mediated by UBC9; actives 0.36% (n = 290,000); AID 2006; inhibition, % at 35 µM; P63279; HTRF SUMOylation assay, SAE1/SAE2 + UBC9, in vitro; in the data active = inhibition above about 50%, passing the limit was not always enough; inconclusive = no clear call, values can overlap the other calls
# Target sequence (P63279 whole entry, looked up): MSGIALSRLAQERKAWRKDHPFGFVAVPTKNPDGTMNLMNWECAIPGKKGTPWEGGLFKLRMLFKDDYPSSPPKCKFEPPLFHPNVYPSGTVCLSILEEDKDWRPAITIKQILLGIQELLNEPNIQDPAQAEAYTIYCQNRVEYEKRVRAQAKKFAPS
# PHOSPHO1 block: blocks human PHOSPHO1 phosphatase activity; AID 1565; recombinant PHOSPHO1, absorbance phosphatase assay; Q8TCT1; actives 1.1% (n = 290,000); inhibition, % at 13.3 µM; in the data active = inhibition above about 60%
# Target sequence (Q8TCT1 whole entry, looked up): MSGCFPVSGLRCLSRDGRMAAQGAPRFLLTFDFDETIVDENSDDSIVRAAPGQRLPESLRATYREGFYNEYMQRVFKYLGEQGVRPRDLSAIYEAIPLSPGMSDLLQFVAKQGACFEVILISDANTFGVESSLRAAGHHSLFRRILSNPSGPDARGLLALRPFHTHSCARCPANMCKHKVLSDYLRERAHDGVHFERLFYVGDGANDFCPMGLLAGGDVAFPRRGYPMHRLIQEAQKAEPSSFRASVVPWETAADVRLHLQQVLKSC
# G6PDH counter: inhibits Leuconostoc G6PDH, flagging false hits in G6PDH-based assays | Purified L. mesenteroides G6PDH, diaphorase/resazurin coupled fluorescence, 45 min | inhibition, % at 5 µM | actives 0.12% (n = 200,000); in the data active = inhibition above about 50%
# HDAC3 inh: human HDAC3 inhibition; O15379; recombinant HDAC3, fluorogenic peptide/trypsin coupled, fluorescence; inhibition, % at 8.3 µM; AID 2718; actives 0.15% (n = 320,000); in the data active = inhibition above about 26%, passing the limit was not always enough; inconclusive = no clear call, values can overlap the other calls
# p97 inhibitor: human p97 ATPase inhibition. P55072. AID 1481. inhibition, % at 8 µM. actives 0.42% (n = 220,000). recombinant p97 ATPase, Kinase-Glo ATP luminescence, 3 h; in the data active = inhibition above about 15%;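 note: 0% = DMSO vehicle and 100% = wells lacking enzyme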
# M18AAP inhibitor: blocks P. falciparum M18 aspartyl aminopeptidase | recombinant PfM18AAP, H-Glu-NHMec fluorogenic cleavage | inhibition, % at 7.35 µM | actives 1.2% (n = 290,000) | AID 1822;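 active = inhibition above the campaign mean inhibition over all tested compounds plus 3 SD, cut at about 28% in these data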;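 note: 0% = plate median of test compound wells and 100% = 2 mM ZnCl2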
# * marks the source's active call; other numbers are inactive results; ? = inconclusive; / = not tested or not shown. The list is not random: actives were taken first. Their share in the collection is about 2.5%.
SMILES,SUMO HTRF inh,PHOSPHO1 block,G6PDH counter,HDAC3 inh,p97 inhibitor,M18AAP inhibitor
O=C(C1CCC1)N1CCC(O)(c2cccc(F)c2)CC1,9.2,2.0,0.2,-2.7,1.7,-1.0
CC(C)C(NC(=O)COc1ccc2ccccc2c1)C(=O)N/N=C/C=C/c1ccccc1 (centres undefined),-0.9,92.7*,-0.9,2.5,-0.2,20.1
C=CCn1c(C)cc(C(=O)CSc2nnc3c(Cl)cc(Cl)cn23)c1C,19.7,62.2*,2.5,2.5,0.5,-2.6
O=C1CCCCCCCN1Cc1ccccc1,/,/,/,-4.2,/,/
CCN(CC(=O)Nc1c(F)cccc1F)C(=O)c1ccc2c(c1)OCCO2,/,/,/,-3.3,/,/
CN1C(=O)SC(Nc2ccccc2)C1=O (centres undefined),-31.4,0.5,5.4,-4.7,-4.6,-3.3
c1n[nH]c(NC2=NCCC2)n1,-7.3,-25.9,8.6,-3.1,4.0,4.0
O=[N+]([O-])c1ccc(S(=O)(=O)Nc2ccccn2)cc1,12.5,13.9,/,-12.7,/,3.6
CCCCc1nc(C(N)=O)c2[nH]c(=O)n(-c3ccc(OCC)cc3)c2n1,11.1,22.4,/,?,/,-3.0
Cc1ccc(NNC(=O)Nc2ccc(Cl)cc2)nn1,-16.2,3.4,/,1.8,6.4,31.5*
COc1ccc(Cc2nc3ccc(C(=O)N4C[C@@H](C)O[C@@H](C)C4)cc3o2)cc1OC,/,64.0*,/,-9.2,/,4.2
O=C(CSc1nc2cc(Cl)ccc2s1)c1ccco1,22.8,91.3*,2.5,14.5,5.5,3.4
Cc1ccccc1NC(=O)CN1C(=O)N/C(=C\c2ccccc2OCc2ccc(C(=O)O)cc2)C1=O,48.6,-52.2,/,9.1,/,-0.9
COc1ccccc1C(=O)C1Nc2ccccc2-c2nnc(SC)nc2O1 (centres undefined),12.0,-8.3,5.1,3.4,7.6,7.4
CCN(CC)C(=O)COc1ccc2oc(-c3ccco3)cc(=O)c2c1,52.8*,15.2,11.2,-46.3,0.9,3.6
Cc1cc(C(=O)CSc2nnc(-c3ccco3)o2)c(C)n1CC1COc2ccccc2O1 (centres undefined),20.6,91.0*,0.1,/,7.3,26.1
CC(C)(C)c1ccc(/C=N/NC(=S)Nc2cccnc2)cc1,6.4,-51.8,-2.1,12.3,-3.9,12.5
CCOc1ccc(N(CC(=O)Nc2ccccc2)S(C)(=O)=O)cc1,6.4,79.6*,5.8,10.0,4.4,0.7
CCOc1ccc2c(c1)[nH]c(=S)n2C,13.9,79.0*,/,5.1,-0.5,10.3
Cc1cc(C2C(C#N)=C(N)OC3=C2C(=O)CCC3)c(C)s1 (centres undefined),0.6,1.9,0.7,-0.6,14.4,6.4
Cc1cc(Cl)ccc1OCC(=O)Nc1ccccc1N1CCOCC1,-3.0,-40.7,-23.4,10.6,-4.0,-5.9
COC(Cc1n[nH]c(=S)n1-c1ccccc1)OC,34.3,79.0*,6.5,-0.4,1.9,11.9
O=C1c2ccccc2C(=O)N1CCc1ccccn1,-11.3,-6.7,-13.0,8.3,1.7,-14.3
COc1ccccc1OCCc1nnc(N)s1,5.0,3.4,2.6,2.3,2.1,3.8
NC(=O)c1c(NC(=O)CSc2nnc(-c3ccco3)n2-c2ccccc2)sc2c1CCC2,49.3,81.6*,8.7,0.2,5.4,3.6
SMILES,SUMO HTRF inh,PHOSPHO1 block,G6PDH counter,HDAC3 inh,p97 inhibitor,M18AAP inhibitor
O=C(NC1CCCCC1)c1sc(=S)n2c1[nH]c(=O)c1ccccc12,23.9,75.6*,4.6,6.6,7.3,7.6
Cc1cc[n+](C2=C([O-])c3ccccc3C(=O)/C2=N\S(=O)(=O)c2cccs2)cc1C,28.7,4.9,54.4*,2.4,5.2,4.2
COc1ccc(NC(=S)NCCCCCC(=O)C[N+](=O)[O-])cc1,-14.2,77.2*,8.4,4.0,4.0,-13.0
CC(C)(C)SCCNC(=O)CN(c1ccc(F)cc1)S(=O)(=O)c1ccccc1,-1.2,23.9,7.6,0.9,3.2,-1.1
CN(C(=S)NC(=O)C1CC1)c1ccc(O)cc1,/,/,/,3.4,/,/
O=C(CSc1nc2ccccc2[nH]1)NCc1ccc(F)cc1,1.4,8.2,12.6,-3.2,-0.3,-7.0
C=CCn1c(Cc2c[nH]c3ccccc23)n[nH]c1=S,22.6,95.3*,9.3,6.0,-1.7,-1.9
COc1ccc(S(=O)(=O)N(C(=O)C(C)C)c2ccc3oc(=O)sc3c2)cc1,-40.1,96.9*,3.4,-6.9,0.1,7.3
Cc1cccc(NC(=O)C2CC(=O)n3cnnc3S2)c1 (centres undefined),8.2,95.4*,-2.1,10.1,2.9,-54.3
Cc1cc(C)n2cnnc2n1,7.1,16.0,/,-5.7,-2.0,0.2
CCOC(=O)C1CCN(S(=O)(=O)CCNC(=O)c2ccc(F)cc2)CC1,/,/,/,-2.6,/,/
CCOC(=O)CSc1n[nH]c(NC(=O)c2ccccc2)n1,-3.4,-22.5,0.6,?,5.7,0.4
Cn1c2c(c(=O)n(C)c1=O)C(c1ccccc1F)C(C#N)=C(N)O2 (centres undefined),11.8,21.4,3.2,5.8,3.4,3.0
CCOC(=O)CNC(=S)n1cnc(N)n1,4.1,20.3,-0.6,2.6,-5.1,56.8*
O=C(COc1ccccc1-c1ccccc1)NN=C1CCCC1,-11.9,60.9*,-1.8,2.2,1.9,3.0
COc1ccc(S(=O)(=O)N2CCC3(CC2)CC(=O)c2ccccc2O3)cc1OC,/,/,/,0.0,/,/
CC(=O)N1N=C(c2ccc(C)cc2)OC1c1cccnc1 (centres undefined),12.0,60.9*,7.6,-4.0,1.6,-0.4
Cc1ccc(COc2ccsc2C(=O)O)cc1,0.5,60.9*,4.6,/,0.1,-5.3
Cc1nnc(SCC(=O)Nc2ccc(N3CCOCC3)cc2)n1-c1ccccc1,0.8,63.8*,-2.2,-3.9,0.0,-2.8
Nc1nc(=S)c2ncn(C3CCCC3)c2[nH]1,1.7,29.0,/,-2.7,7.8,36.3*
O=[N+]([O-])c1cc(S(=O)(=O)C(F)(F)F)ccc1NCC1CCCO1 (centres undefined),1.5,21.7,/,7.6,/,3.1
O=[N+]([O-])c1c(Nc2ccccc2)ccc2nonc12,14.2,-21.9,14.7,7.3,4.1,2.6
O=C(NCCCO)c1ccc2nc(-c3ccco3)c(-c3ccco3)nc2c1,?,1.8,32.8,/,8.1,28.5*
Cc1cc(N(C)Cc2ccccc2)nc2cc(O)ccc12,11.1,10.9,/,-41.1,/,10.5

# Compound activity as filed in PubChem BioAssay.
